Here are results for 38 compounds from PubChem BioAssay (NCI).

Compounds without any hit were thinned out: in the full panel of roughly 79,000, 15% have a hit. Values without a mark were called inactive. No stated cut-off is given here; in the data, active means growth inhibition above about 70%; inactive means the rest.

The nature of the first assay: NCI Yeast Anticancer Drug Screen. Data for the mlh1 strain (AID 171).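 Further: 0% = growth of vehicle-treated control cultures of the same strain.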 Particulars: S. cerevisiae mlh1 strain growth inhibition; at 1.2 µM; active compounds read high. The essentials:
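Test agents were incubated with yeast bearing a defined DNA damage repair or cell cycle control alteration; values are growth inhibition normalised to vehicle-treated cultures.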
In the case of `NC1CCCCC1N.Nc1c(N=Nc2ccc(-c3ccc(N=Nc4cc(S(=O)(=O)[O-])c5ccccc5c4N)cc3)cc2)cc(S(=O)(=O)[O-])c2ccccc12.[OH3+].[OH3+].[Pt+4]`, the growth inhibition was -1%. As to `COC(=O)CCC(NC(=S)N/N=C(\C)c1ccccn1)C(=O)OC` (stereo not given), the growth inhibition was 20%.

As to `NC(=O)C(=O)NNc1ccccc1`, the growth inhibition is 3%. As to `COc1cc(C2SCC(=O)N2c2ccc(-c3ccc(-n4c(-c5ccccc5)nc5ccccc5c4=O)cc3)cc2)ccc1O` (stereo not given), the growth inhibition is -2%.

Turning to `COc1ccc(/C=C/c2sc3ccccc3[n+]2CCCCI)cc1OC`, the growth inhibition is -2%. On to `Cc1c(C(C)C)cc(OCCO)cc1C(C)C`, for which the growth inhibition was -9%. In the case of `Cc1cc(NCCCCCCCCNc2cc(C)nc3cc(N)ccc23)c2ccc(N)cc2n1`, the growth inhibition was -88%.

As for `C=C(Cl)COC(=O)Nc1cccc(Cl)c1`, the growth inhibition was -6%. In the case of `CC(=O)OC1CC2C(C)(C)C(=O)C=C[C@]2(C)C2CCC3(C)C(=CCC3[C@H](CO)C[C@H](O)C(=O)C(C)(C)O)[C@]12C` (stereo not given in full), the growth inhibition is -35%.

For `COc1ccc(/C=C/C(=O)c2ccccc2)cc1OC`, the growth inhibition was 20%. Consider `COc1c(O)c(C=O)c(Br)c(C=O)c1O`, for which the growth inhibition is 5%. `O=[N+]([O-])c1cc(Cl)cnc1Br`: the growth inhibition was 6%. In the case of `Cc1ccc2c(c1)C1(SC(C)C(=O)N1c1ccc(Cl)cc1)C(=O)N2` (stereo not given), the growth inhibition was -1%. In the case of `COc1cc(CSc2ccc(O)cc2)cc(O)c1O`, the growth inhibition is 4%. Consider `Cc1ccc2c3ccc4c(c3n(C)c2c1)C(=O)C=CC4=O`, for which the growth inhibition was -10%. As for `O=C(Nc1ccc(Cl)cc1)Nc1nnc2nc(C(C(=O)c3cccc([N+](=O)[O-])c3Cl)c3nc4nnc(NC(=O)Nc5ccc(Cl)cc5)n4[nH]c3=O)c(=O)[nH]n12`, the growth inhibition is 1%.

Consider `O=C(O)C1CC(c2ccccc2)=NN1c1ccccc1` (stereo not given), for which the growth inhibition is -31%. Take `CCCCc1ccc(-n2c(C)c(COC(=O)NC)c(COC(=O)NC)c2C)cc1`: the growth inhibition was -39%. In the case of `CCC(=O)c1cc(C(=O)C(=S)SC)cc(C(=O)C(=S)SC)c1`, the growth inhibition is 0%.

With `CCn1c(O)c(C=Nc2ccccc2)s/c1=N/Nc1nc(-c2ccccc2)cs1`, the growth inhibition is -2%. As to `Cc1ccccc1N=C(NO)c1ccccc1`, the growth inhibition was 1%. `Cc1nc2ccccc2nc1NNc1ccccc1`: the growth inhibition is 1%.

The same assay, now with this note: S. cerevisiae mlh1 strain growth inhibition; at 3.7 µM; active compounds read high.
As for `O=[N+]([O-])c1cc[n+]([O-])cc1`, the growth inhibition was -6%. In the case of `CC1(C)CC(=O)C(/C=N/c2nc(-c3ccccc3)cs2)=C(O)C1`, the growth inhibition is 3%. On the same count and under the same terms, as for `Nc1nc(N)c2nc(CNc3ccc(C(=O)NC(CCC(=O)O)C(=O)O)cc3F)cnc2n1` (stereo not given), the figure is 10%; as for `COC(=O)CC1(O)C(/C=C/c2ccccc2)C(C(=O)OC)C(=O)C(C(=O)OC)C1C(=O)OC` (stereo not given), -1%; as for `CC(C)(C)c1ccc(NS(=O)(=O)c2ccc(N)cc2)cc1`, 3%.

As for `CCN(CC)CCNc1ccc([N+](=O)[O-])c2nc3ccccc3c(N)c12`, the growth inhibition is -7%.

For the compound `CCCCN(CCCC)C(=O)/C=C/c1ccccc1`, the growth inhibition was -4%. On to `O=c1[nH]c(-c2ccccc2)nc2c1sc1nc3ccccc3n12`, for which the growth inhibition was -44%.

With `O=[N+]([O-])c1ccc2c(c1)/C(=N/N=C1c3ccccc3Cc3ccccc31)c1cc([N+](=O)[O-])cc([N+](=O)[O-])c1-2`, the growth inhibition was 50%. Turning to `CC(C)C(C)/C=C\C(C)C1CCC2C3=CC=C4CC(O)CCC4(C)C3CCC21C` (stereo not given), the growth inhibition was -3%. Consider `O=C1Nc2ccc(Br)cc2C1=Nc1ccc2c(c1)OCO2`, for which the growth inhibition is -13%. In the case of `CCCCOCn1c(=O)[nH]c(=O)c2cc(Br)ccc21`, the growth inhibition is -48%. For the compound `Cc1ccc(S/C(=C\C(=O)O)c2ccccc2)cc1`, the growth inhibition is 0%. With `O=[N+]([O-])/C=C/c1cc(Cl)c(/C=C/[N+](=O)[O-])cc1Cl`, the growth inhibition is 48%. Take `Cc1cc(S(=O)(=O)Nc2nnc3cnc4ccccc4n23)c(S)cc1Cl`: the growth inhibition is -4%.

For `O=C(/C=C/c1cc(Cl)cc(Cl)c1O)c1cccc(O)c1`, the growth inhibition is 21%. Consider `NC1CCCCC1N.Nc1c(N=Nc2ccc(-c3ccc(N=Nc4cc(S(=O)(=O)[O-])c5ccccc5c4N)cc3)cc2)cc(S(=O)(=O)[O-])c2ccccc12.[OH3+].[OH3+].[Pt+4]`, for which the growth inhibition was 7%. For the compound `COC(=O)CCC(NC(=S)N/N=C(\C)c1ccccn1)C(=O)OC` (stereo not given), the growth inhibition is 2%. On to `NC(=O)C(=O)NNc1ccccc1`, for which the growth inhibition was 5%. Consider `COc1cc(C2SCC(=O)N2c2ccc(-c3ccc(-n4c(-c5ccccc5)nc5ccccc5c4=O)cc3)cc2)ccc1O` (stereo not given), for which the growth inhibition was 1%.

With `COc1ccc(/C=C/c2sc3ccccc3[n+]2CCCCI)cc1OC`, the growth inhibition is -4%. Take `Cc1c(C(C)C)cc(OCCO)cc1C(C)C`: the growth inhibition is -4%. As to `Cc1cc(NCCCCCCCCNc2cc(C)nc3cc(N)ccc23)c2ccc(N)cc2n1`, the growth inhibition was -63%. The same measure, in the same setting: the figure for `C=C(Cl)COC(=O)Nc1cccc(Cl)c1` is -1%. In the case of `CC(=O)OC1CC2C(C)(C)C(=O)C=C[C@]2(C)C2CCC3(C)C(=CCC3[C@H](CO)C[C@H](O)C(=O)C(C)(C)O)[C@]12C` (stereo not given in full), the growth inhibition was -23%. On to `COc1ccc(/C=C/C(=O)c2ccccc2)cc1OC`, for which the growth inhibition was 19%. Take `COc1c(O)c(C=O)c(Br)c(C=O)c1O`: the growth inhibition is 2%. `O=[N+]([O-])c1cc(Cl)cnc1Br`: the growth inhibition is 8%. For the compound `Cc1ccc2c(c1)C1(SC(C)C(=O)N1c1ccc(Cl)cc1)C(=O)N2` (stereo not given), the growth inhibition is 3%.

On to `COc1cc(CSc2ccc(O)cc2)cc(O)c1O`, for which the growth inhibition was 0%.

As to `Cc1ccc2c3ccc4c(c3n(C)c2c1)C(=O)C=CC4=O`, the growth inhibition is -3%. In the case of `O=C(Nc1ccc(Cl)cc1)Nc1nnc2nc(C(C(=O)c3cccc([N+](=O)[O-])c3Cl)c3nc4nnc(NC(=O)Nc5ccc(Cl)cc5)n4[nH]c3=O)c(=O)[nH]n12`, the growth inhibition was -2%. Take `O=C(O)C1CC(c2ccccc2)=NN1c1ccccc1` (stereo not given): the growth inhibition is -14%. Take `CCCCc1ccc(-n2c(C)c(COC(=O)NC)c(COC(=O)NC)c2C)cc1`: the growth inhibition was -18%. `CCC(=O)c1cc(C(=O)C(=S)SC)cc(C(=O)C(=S)SC)c1`: the growth inhibition was 40%. In the case of `CCn1c(O)c(C=Nc2ccccc2)s/c1=N/Nc1nc(-c2ccccc2)cs1`, the growth inhibition was 3%. The same measure, in the same setting: the figure for `Cc1ccccc1N=C(NO)c1ccccc1` is 2%; for `Cc1nc2ccccc2nc1NNc1ccccc1` it is -4%.
